What was measured:
Assay in all cases: DAPPL (digital affinity profiling via proximity ligation, sequencing); 10 mM Tris-HCl pH 7.5, 50 mM NaCl, 1 mM DTT, 4% glycerol, room temperature, 30 min; GST-TFs on glutathione beads, 16-mer random dsDNA library, 0.1% formaldehyde crosslink after washing; high values mean tight binding
Conditions in all cases: protein: recombinant; tags: N-terminal GST; dsDNA, one strand shown
FLI1 = target: T1, FLI1 (Homo sapiens, UniProt Q01543 1-452)
T1 sequence: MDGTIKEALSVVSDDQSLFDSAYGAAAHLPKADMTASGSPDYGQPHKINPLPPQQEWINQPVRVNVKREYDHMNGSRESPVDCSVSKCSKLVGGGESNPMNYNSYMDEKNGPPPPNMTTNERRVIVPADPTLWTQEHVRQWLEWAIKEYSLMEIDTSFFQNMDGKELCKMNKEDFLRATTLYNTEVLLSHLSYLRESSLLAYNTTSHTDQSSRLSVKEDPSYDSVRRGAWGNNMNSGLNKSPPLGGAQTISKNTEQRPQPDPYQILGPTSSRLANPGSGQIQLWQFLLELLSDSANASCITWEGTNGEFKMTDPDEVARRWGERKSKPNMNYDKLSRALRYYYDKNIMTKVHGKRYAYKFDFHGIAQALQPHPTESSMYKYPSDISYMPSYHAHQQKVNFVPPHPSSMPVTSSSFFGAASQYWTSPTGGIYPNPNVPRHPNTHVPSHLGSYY
Summary of the method: (§1)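 Human transcription factors carrying a GST fusion were produced in yeast, bound to glutathione beads, tagged with DNA barcodes and pooled together with a tag-only sample. Each pool was held with 200 nmole of a random double-stranded 16-mer DNA library in Tris/NaCl/DTT/glycerol buffer for 30 min at room temperature, then washed, crosslinked in 0.1% formaldehyde, proximity-ligated with BsaI/T4 ligase (1 h, 37 °C), PCR-amplified and sequenced on an Illumina NextSeq500. Binding signal is the read frequency of each hexamer for a given factor divided by its frequency in the tag-only sample.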

ELK1 = target: T2, ELK1 (Homo sapiens, UniProt P19419 1-428)
T2 sequence: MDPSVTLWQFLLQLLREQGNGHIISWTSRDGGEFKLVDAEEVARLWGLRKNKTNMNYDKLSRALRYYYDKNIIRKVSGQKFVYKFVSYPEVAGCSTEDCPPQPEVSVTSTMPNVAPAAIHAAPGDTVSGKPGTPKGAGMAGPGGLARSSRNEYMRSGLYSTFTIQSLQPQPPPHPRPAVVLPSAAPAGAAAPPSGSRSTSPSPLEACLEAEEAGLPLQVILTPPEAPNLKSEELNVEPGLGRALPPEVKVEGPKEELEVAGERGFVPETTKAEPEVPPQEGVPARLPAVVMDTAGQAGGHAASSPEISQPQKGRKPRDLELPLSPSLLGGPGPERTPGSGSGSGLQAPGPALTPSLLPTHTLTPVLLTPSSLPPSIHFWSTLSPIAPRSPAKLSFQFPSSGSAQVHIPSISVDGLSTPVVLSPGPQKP
Summary of the method: as §1

GABPA = target: T3, GABPA (Homo sapiens, UniProt Q06546 1-454)
T3 sequence: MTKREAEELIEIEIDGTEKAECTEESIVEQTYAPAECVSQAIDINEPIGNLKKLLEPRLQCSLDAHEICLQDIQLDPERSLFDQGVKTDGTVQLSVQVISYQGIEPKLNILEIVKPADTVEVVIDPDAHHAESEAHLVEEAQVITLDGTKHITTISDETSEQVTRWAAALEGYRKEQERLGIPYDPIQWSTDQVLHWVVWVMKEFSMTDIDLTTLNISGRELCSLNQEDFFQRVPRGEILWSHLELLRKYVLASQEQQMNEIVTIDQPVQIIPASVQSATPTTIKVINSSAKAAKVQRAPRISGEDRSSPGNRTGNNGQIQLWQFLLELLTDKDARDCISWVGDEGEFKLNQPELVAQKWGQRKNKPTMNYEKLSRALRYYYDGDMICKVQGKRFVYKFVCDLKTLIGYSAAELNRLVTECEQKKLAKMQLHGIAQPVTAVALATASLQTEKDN
Summary of the method: as §1

ERG = target: T4, ERG (Homo sapiens, UniProt P11308 1-479)
T4 sequence: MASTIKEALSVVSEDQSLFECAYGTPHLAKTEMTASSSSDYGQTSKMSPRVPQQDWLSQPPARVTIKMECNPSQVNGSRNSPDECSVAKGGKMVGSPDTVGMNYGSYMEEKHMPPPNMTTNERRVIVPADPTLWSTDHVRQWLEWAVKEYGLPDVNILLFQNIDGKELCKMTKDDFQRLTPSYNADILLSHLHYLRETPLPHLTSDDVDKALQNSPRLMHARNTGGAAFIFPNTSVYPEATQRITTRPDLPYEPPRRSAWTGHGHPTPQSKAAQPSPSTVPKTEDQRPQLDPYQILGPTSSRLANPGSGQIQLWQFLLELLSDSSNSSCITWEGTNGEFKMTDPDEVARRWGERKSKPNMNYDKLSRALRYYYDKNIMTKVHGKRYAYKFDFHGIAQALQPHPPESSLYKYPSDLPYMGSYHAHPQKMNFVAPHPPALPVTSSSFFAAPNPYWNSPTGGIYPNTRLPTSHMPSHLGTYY
Summary of the method: as §1

ELF1 = ELF1 (Homo sapiens, UniProt P32519 1-619)
ELF1, sequence (P32519 whole entry): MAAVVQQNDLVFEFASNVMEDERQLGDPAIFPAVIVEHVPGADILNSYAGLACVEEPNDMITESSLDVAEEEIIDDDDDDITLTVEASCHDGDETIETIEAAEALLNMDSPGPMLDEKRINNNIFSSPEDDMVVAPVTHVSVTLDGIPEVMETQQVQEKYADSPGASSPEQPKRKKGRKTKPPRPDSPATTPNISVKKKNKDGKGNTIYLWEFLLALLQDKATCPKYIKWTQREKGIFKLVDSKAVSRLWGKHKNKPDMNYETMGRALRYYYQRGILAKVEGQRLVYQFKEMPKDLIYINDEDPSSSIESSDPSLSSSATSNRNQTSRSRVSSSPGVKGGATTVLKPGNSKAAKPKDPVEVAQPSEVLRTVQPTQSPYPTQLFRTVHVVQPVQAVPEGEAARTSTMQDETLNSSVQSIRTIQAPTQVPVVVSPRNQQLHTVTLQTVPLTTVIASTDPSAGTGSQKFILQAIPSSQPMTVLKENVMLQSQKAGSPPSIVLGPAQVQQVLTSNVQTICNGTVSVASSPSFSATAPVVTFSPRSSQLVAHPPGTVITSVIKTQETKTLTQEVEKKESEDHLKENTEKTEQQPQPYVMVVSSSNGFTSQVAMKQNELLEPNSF
Summary of the method: as §1

EHF = target: T5, EHF (Homo sapiens, UniProt Q9NZC4 1-300)
T5 sequence: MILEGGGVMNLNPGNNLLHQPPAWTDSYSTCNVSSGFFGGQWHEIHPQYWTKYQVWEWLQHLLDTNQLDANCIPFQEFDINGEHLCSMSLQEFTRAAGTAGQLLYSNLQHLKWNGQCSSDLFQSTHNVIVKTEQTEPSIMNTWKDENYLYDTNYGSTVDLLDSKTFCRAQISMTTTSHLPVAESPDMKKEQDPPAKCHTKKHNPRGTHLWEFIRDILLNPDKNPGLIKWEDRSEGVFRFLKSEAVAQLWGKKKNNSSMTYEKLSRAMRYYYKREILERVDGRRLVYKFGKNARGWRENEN
Summary of the method: as §1

SPI1 = SPI1 (Homo sapiens, UniProt P17947 1-270)
Summary of the method: as §1

SPIB = SPIB (Homo sapiens, UniProt Q01892 1-262)
SPIB, sequence (Q01892 whole entry): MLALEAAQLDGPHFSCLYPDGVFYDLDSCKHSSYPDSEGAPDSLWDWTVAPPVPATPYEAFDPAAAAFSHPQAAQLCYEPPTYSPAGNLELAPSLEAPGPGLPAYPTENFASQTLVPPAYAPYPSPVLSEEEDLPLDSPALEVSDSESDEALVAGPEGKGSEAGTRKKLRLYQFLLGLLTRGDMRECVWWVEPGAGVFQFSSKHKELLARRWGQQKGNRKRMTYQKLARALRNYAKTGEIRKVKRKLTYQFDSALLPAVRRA
Summary of the method: as §1

ELK3 = target: T6, ELK3 (Homo sapiens, UniProt P41970 1-407)
T6 sequence: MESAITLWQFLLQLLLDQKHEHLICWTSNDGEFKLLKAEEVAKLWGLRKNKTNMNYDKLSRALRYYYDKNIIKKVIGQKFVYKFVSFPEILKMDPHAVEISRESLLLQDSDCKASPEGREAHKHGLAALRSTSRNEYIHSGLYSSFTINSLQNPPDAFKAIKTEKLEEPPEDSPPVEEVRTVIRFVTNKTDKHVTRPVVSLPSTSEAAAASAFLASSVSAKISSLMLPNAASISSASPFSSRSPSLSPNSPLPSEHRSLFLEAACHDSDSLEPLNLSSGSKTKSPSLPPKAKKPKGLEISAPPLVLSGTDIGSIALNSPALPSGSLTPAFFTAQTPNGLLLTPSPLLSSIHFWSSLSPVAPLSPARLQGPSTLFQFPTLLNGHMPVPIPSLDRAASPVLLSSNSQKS
Summary of the method: as §1

Sequence	binding signal (FLI1)	binding signal (ELK1)	binding signal (GABPA)	binding signal (ERG)	binding signal (ELF1)	binding signal (EHF)	binding signal (SPI1)	binding signal (SPIB)	binding signal (ELK3)
TTCGGT	1.06 fold enrichment (6-mer frequency, TF over GST control)	1.09 fold enrichment (6-mer frequency, TF over GST control)	1.13 fold enrichment (6-mer frequency, TF over GST control)	1.1 fold enrichment (6-mer frequency, TF over GST control)	1.14 fold enrichment (6-mer frequency, TF over GST control)	1.23 fold enrichment (6-mer frequency, TF over GST control)	1.2 fold enrichment (6-mer frequency, TF over GST control)	1.16 fold enrichment (6-mer frequency, TF over GST control)	1.22 fold enrichment (6-mer frequency, TF over GST control)
TCGCTC	1.25 fold enrichment (6-mer frequency, TF over GST control)	1.27 fold enrichment (6-mer frequency, TF over GST control)	1.35 fold enrichment (6-mer frequency, TF over GST control)	1.26 fold enrichment (6-mer frequency, TF over GST control)	1.29 fold enrichment (6-mer frequency, TF over GST control)	1.19 fold enrichment (6-mer frequency, TF over GST control)	1.29 fold enrichment (6-mer frequency, TF over GST control)	1.27 fold enrichment (6-mer frequency, TF over GST control)	1.37 fold enrichment (6-mer frequency, TF over GST control)
TCTCTT	1.52 fold enrichment (6-mer frequency, TF over GST control)	1.34 fold enrichment (6-mer frequency, TF over GST control)	1.45 fold enrichment (6-mer frequency, TF over GST control)	1.27 fold enrichment (6-mer frequency, TF over GST control)	1.47 fold enrichment (6-mer frequency, TF over GST control)	1.41 fold enrichment (6-mer frequency, TF over GST control)	1.32 fold enrichment (6-mer frequency, TF over GST control)	1.38 fold enrichment (6-mer frequency, TF over GST control)	1.31 fold enrichment (6-mer frequency, TF over GST control)
CTGAAC	1.35 fold enrichment (6-mer frequency, TF over GST control)	1.41 fold enrichment (6-mer frequency, TF over GST control)	1.37 fold enrichment (6-mer frequency, TF over GST control)	1.4 fold enrichment (6-mer frequency, TF over GST control)	1.37 fold enrichment (6-mer frequency, TF over GST control)	1.35 fold enrichment (6-mer frequency, TF over GST control)	1.36 fold enrichment (6-mer frequency, TF over GST control)	1.42 fold enrichment (6-mer frequency, TF over GST control)	1.2 fold enrichment (6-mer frequency, TF over GST control)
ACCGAT	1.14 fold enrichment (6-mer frequency, TF over GST control)	1.12 fold enrichment (6-mer frequency, TF over GST control)	1.2 fold enrichment (6-mer frequency, TF over GST control)	1.07 fold enrichment (6-mer frequency, TF over GST control)	1.17 fold enrichment (6-mer frequency, TF over GST control)	1.16 fold enrichment (6-mer frequency, TF over GST control)	1.1 fold enrichment (6-mer frequency, TF over GST control)	1.13 fold enrichment (6-mer frequency, TF over GST control)	1.04 fold enrichment (6-mer frequency, TF over GST control)
GGCTTC	1.68 fold enrichment (6-mer frequency, TF over GST control)	1.8 fold enrichment (6-mer frequency, TF over GST control)	1.57 fold enrichment (6-mer frequency, TF over GST control)	1.79 fold enrichment (6-mer frequency, TF over GST control)	1.62 fold enrichment (6-mer frequency, TF over GST control)	1.78 fold enrichment (6-mer frequency, TF over GST control)	1.65 fold enrichment (6-mer frequency, TF over GST control)	1.78 fold enrichment (6-mer frequency, TF over GST control)	1.81 fold enrichment (6-mer frequency, TF over GST control)
GCTTCA	1.35 fold enrichment (6-mer frequency, TF over GST control)	1.39 fold enrichment (6-mer frequency, TF over GST control)	1.28 fold enrichment (6-mer frequency, TF over GST control)	1.34 fold enrichment (6-mer frequency, TF over GST control)	1.33 fold enrichment (6-mer frequency, TF over GST control)	1.4 fold enrichment (6-mer frequency, TF over GST control)	1.24 fold enrichment (6-mer frequency, TF over GST control)	1.31 fold enrichment (6-mer frequency, TF over GST control)	1.27 fold enrichment (6-mer frequency, TF over GST control)
CTCACA	1.29 fold enrichment (6-mer frequency, TF over GST control)	1.3 fold enrichment (6-mer frequency, TF over GST control)	1.38 fold enrichment (6-mer frequency, TF over GST control)	1.34 fold enrichment (6-mer frequency, TF over GST control)	1.35 fold enrichment (6-mer frequency, TF over GST control)	1.42 fold enrichment (6-mer frequency, TF over GST control)	1.27 fold enrichment (6-mer frequency, TF over GST control)	1.38 fold enrichment (6-mer frequency, TF over GST control)	1.41 fold enrichment (6-mer frequency, TF over GST control)
